Our source for the activity change, negative = inhibition values is PubChem BioAssay AID1259421 (Broad Institute, 2018).

Where “and” joins values, the source holds several entries; their conditions need not be identical. Equal values may be shown once. Out of some 6,400 compounds screened, about 610 (9.5%) were called active. Rule as the data show it: active = activity change below about -70%; inconclusive = no clear call, values can overlap the other calls; inactive = above that. This excerpt belongs to a sample that is enriched for actives. The source holds several records for some structures; these can differ, active in one and inactive in another.

The experiment is described as follows: T. gondii ME49Luc in HeLa cells, luciferase assay, 72 h, no IFN-y (AID 1259421). Particulars: stronger effect = lower value, concentration not given here.
Turning to `Cc1nc(C)c(-c2ccc(C3CCC(CC(=O)O)CC3)cc2)nc1C(N)=O` (configuration not stated), the activity change, negative = inhibition was 21.5% (inactive).

On to `CNCCn1c(=O)c2cc(OC)c(OC)cc2c2cnc3cc4c(cc3c21)OCO4`, for which the activity change, negative = inhibition was -94.2% (active).

For the molecule `COc1ccccc1Oc1c(NS(=O)(=O)c2ccc(C)cn2)nc(-c2ccncc2)nc1OC`, the activity change, negative = inhibition is 7.32% (inactive).

In the case of `CCOC(=O)C1=C(N)Oc2ccc(Br)cc2[C@H]1[C@H](C#N)C(=O)OCC`, the activity change, negative = inhibition was -65.8% (inactive).

On to `COc1cc(N2CCC(N(C)C)CC2)ccc1Nc1ncc(Cl)c(Nc2ccccc2P(C)(C)=O)n1`, for which the activity change, negative = inhibition was -60.2% (inactive).

For the molecule `Cc1ccc(NC(=O)c2ccc(CN3CCN(C)CC3)cc2)cc1Nc1nccc(-c2cccnc2)n1`, the activity change, negative = inhibition was 3.71% (inactive) and 10.8% (inactive) and -1.32% (inactive).

Consider `CC(=O)c1c(O)cc(O)cc1O`, for which the activity change, negative = inhibition is 6.7% (inactive).

As to `C[C@H]1CCO[C@H]2Cn3cc(C(=O)NCc4ccc(F)cc4F)c(=O)c(O)c3C(=O)N21`, the activity change, negative = inhibition is 25.9% (inactive).

On to `CCCn1c(=O)c2[nH]c(C34CC5CC(CC3C5)C4)nc2n(CCC)c1=O`, for which the activity change, negative = inhibition is -9.56% (inactive).

Regarding `Cn1cc(C(=O)OCC2CCN(CCNS(C)(=O)=O)CC2)c2ccccc21`, the activity change, negative = inhibition is 1.88% (inactive) and 6.2% (inactive).

With `O=C(O)c1ccc(-c2ccc3cc(O)c(C45CC6CC(CC(C6)C4)C5)cc3c2)cc1`, the activity change, negative = inhibition was -2.82% (inactive).

In the case of `COc1cc([C@@H]2c3cc4c(cc3[C@H](O)[C@H]3COC(=O)[C@H]23)OCO4)cc(OC)c1OC`, the activity change, negative = inhibition is -64.9% (inactive).

As for `CN(C)/N=N/c1nc[nH]c1C(N)=O`, the activity change, negative = inhibition was -84.8% (active) and -88.3% (active) and -94.9% (active).

For the molecule `NC(=S)N/N=C/c1ccncc1`, the activity change, negative = inhibition is 6.58% (inactive).

As for `O=C(O)CCCN1CCC(O[C@@H](c2ccc(Cl)cc2)c2ccccn2)CC1`, the activity change, negative = inhibition was 24.8% (inactive).

On to `Cc1cc(=O)c(C(=O)N[C@@H](C(=O)N[C@@H]2C(=O)N3C(C(=O)O)=C(CSc4nnnn4C)CS[C@H]23)c2ccc(O)cc2)c[nH]1`, for which the activity change, negative = inhibition is 9.23% (inactive).

`CSc1nc(NC2CCCC2)c([N+](=O)[O-])c(NC2CCCC2)n1`: the activity change, negative = inhibition was 15.2% (inactive) and 17.7% (inactive).

Consider `Nc1c(S(=O)(=O)O)cc(Nc2cccc3ccccc23)c2c1C(=O)c1ccccc1C2=O`, for which the activity change, negative = inhibition is 5.63% (inactive).

For the molecule `CNC(=O)c1ccc(C)c(-n2c(C)cc(OCc3ccc(F)cc3F)c(Br)c2=O)c1`, the activity change, negative = inhibition is 9.8% (inactive).

For the molecule `Cc1[nH]c(/C=C2\C(=O)Nc3ccc(S(=O)(=O)Cc4c(Cl)cccc4Cl)cc32)c(C)c1C(=O)N1CCC[C@@H]1CN1CCCC1`, the activity change, negative = inhibition was -78.2% (active) and -84% (active) and -67.3% (inactive).

For the molecule `CC(C)(C(=O)O)c1ccc(C(=O)CCCN2CCC(OC(c3ccccc3)c3ccccc3)CC2)cc1`, the activity change, negative = inhibition was 6.98% (inactive).

For `COc1ccc(-c2ccc3ncc4c(c3c2)n(-c2ccc(N3CCNCC3)c(C(F)(F)F)c2)c(=O)n4C)cn1`, the activity change, negative = inhibition was -88.5% (active).
